Experimental data published in PubChem BioAssay (NCI).
About 83,000 compounds went through this panel and 20% of them were active in at least one assay; those are over-represented in the sample as a whole.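 Compound tested at a single concentration for 48 hours in 96-well plates; a percent growth value below 10 was scored as active.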 Values without a mark were called inactive. Calls of active or inactive are those of the source.

The compounds below were run on SK-MEL-28 melanoma (assay: NCI-60 one-dose screen, 48 h (100 = growth as untreated, 0 = no growth, -100 = all killed)). Conditions: 10 µM unless noted.
Procedure: Growth inhibition of the SK-MEL-28 human tumor cell line is measured as a screen for anti-cancer activity. Cells are grown in 96 well plates and exposed to the test compound for 48 hours. Compounds are tested at a single concentration, which is 10^-5 M for most compounds. The reported endpoint is percent growth (GI% or GIPRCNT), where numbers from 0 - 100% represent growth inhibition, and numbers from -100% - 0 represent cell death. For example, a value of 40 represents 60% growth inhibition. A value of 0 means no net growth occurred over the course of the experiment. A value of -40 indicates 40% of cells at the beginning of the experiment died by the end of the experiment. A value of -100 means all cells are dead at the end of the experiment.
NCI-60 Human Tumor Cell Lines Screen was performed using the standard one-dose NCI protocol, which is described in more detail at https://dtp.cancer.gov/discovery_development/nci-60/default.htm.
Compounds with GIPRCNT values below 10 were considered active. Activity score was based on GIPRCNT using the following formula: […]
Score is 0 for GIPRCNT values of 100 or above, 50 for GIPRCNT values of 0, and 100 for GIPRCNT values of -100.

Compound	growth
COc1ccc(-c2cc(-c3nnc(SCC(=O)Nc4ccc(/C(C)=N\O)cc4)o3)c3ccccc3n2)cc1	114%
COc1ccc(C(=O)c2cc(OC)c(OC)c(OC)c2)cc1OC(=O)C(Cl)(Cl)Cl	51.6%
C=C1C(=O)O[C@H]2[C@H]1CC/C(COC(=O)Nc1nc3ccccc3[nH]1)=C\CC[C@@]1(C)O[C@@H]21	61.4%
COC(=O)c1nc(-c2ccccc2)oc1S(=O)(=O)n1nc(C)cc1N	87.4%
CC(C)Cc1cc(CNC(=O)C2[C@H]3CN(C(=O)c4ccccc4)C[C@@H]23)nn1-c1ccccc1 (stereo not given in full)	93.5%
OCCNc1nc(NCCO)nc(Nc2ccc(C3=NN(c4cc(Cl)cc(Cl)c4)C(c4ccccc4)C3)cc2)n1 (stereo not given)	49.9%
COc1ccc2[nH]c(-c3ccccc3)c(C=C(C#N)C#N)c2c1	44%
COc1ccc2c(c1)C1(C(=O)N2)C(C#N)=C(c2ccccc2)Nc2c1c(-c1ccccc1)nn2-c1ccccc1 (stereo not given)	42.9%
O=C(Nc1ccc2ncnc(Nc3cccc(C(F)(F)F)c3)c2c1)c1cccs1	89.1%
N#Cc1c(-c2ccc(F)cc2)nc(N=Nc2c(O)[nH]c3ccccc23)nc1N1CCOCC1	72.3%
COc1ccc2nc(-c3ccc(OC)c(OC)c3)cc(-c3nnc(SCC(=O)Nc4ccc(/C(C)=N\O)cc4)n3-c3ccccc3)c2c1	111%
CNC(=O)c1cc(Oc2ccc3c(c2)sc2nc(-c4ccc(NC(C)=O)cc4)cn23)ccn1	70%
C=C1C(=O)O[C@H]2[C@H]1CC/C(COC(=O)CCC(=O)OC/C1=C/CC[C@@]3(C)O[C@H]3[C@H]3OC(=O)C(=C)[C@@H]3CC1)=C\CC[C@@]1(C)O[C@@H]21	4.61% (active)
Cc1ccc(C2CC(c3ccc(Nc4nc(NCCO)nc(NCCO)n4)cc3)=NN2c2ccc(Cl)cc2)cc1 (stereo not given)	48.4%
CC1(C)[C@@H](O)CC[C@]2(C)[C@H]3CC[C@@H]4[C@H]5[C@H](c6cn(-c7ccccc7)nn6)CC[C@]5(CO)CC[C@@]4(C)[C@]3(C)CC[C@@H]12	88.7%
C#CCN1C(=O)c2ccccc2N(CC#C)C12CCN(Cc1cn(CC(=O)Nc3ccccc3C(N)=O)nn1)CC2	93.4%
COc1cc(/C=C/C(=O)c2ccc(NC(=O)CSc3nnc(-c4cc(OC)c(OC)c(OC)c4)n3-c3ccccc3)cc2)cc(OC)c1OC	33.3%
COc1cc(/C=C/C(=O)/C=C/c2cc3ccc(Cl)cc3[nH]c2=O)ccc1O	98.8%
O=c1[nH]c2ccccc2cc1-c1nc2ccncc2[nH]1	95.7%
COc1ccc(-c2cc(C(=O)N3N=C(c4ccc(N)cc4)CC3c3ccc(OC)cc3)c3cc(OC)ccc3n2)cc1 (stereo not given)	64.4%

Compound	growth
O=C(CCl)N1CCCc2ccccc21	103%
CC(=O)c1cnc(-c2ccccc2)nc1CBr	104%
O=c1nc(-c2ccccc2)c2cc(-c3ccc(N4CCCC4)nc3)ccc2[nH]1	82.3%
c1ccc2nc(N3CCOCC3)c(N3CCCCC3)nc2c1	109%
COc1cccc(NC(=O)Nc2ccc(Nc3ncnc4[nH]c(C)c(C)c34)cc2)c1	104%
CCC[S@](=O)c1ccc2nc(NC(=O)OC)[nH]c2c1	107%
O=C1C(=O)c2c(nc3ccc(Br)cn23)-c2ccccc21	-60% (active)
COc1cc(/C=C/C(=O)/C=C/c2cc3ccc(Cl)cc3n(Cc3ccccc3)c2=O)ccc1O	3.48% (active)
O=CN1N=C(c2ccc(Cl)cc2)CC1c1cccc(Nc2ccnc3cc(C(F)(F)F)ccc23)c1 (stereo not given)	90.8%
Nc1ccc(C2=NN(C(=O)c3cc(-c4ccc(Cl)cc4)nc4ccccc34)C(c3ccc(Cl)cc3)C2)cc1 (stereo not given)	65%
CCN1CCN(Cc2ccc(NC(=O)c3cccc(C#Cc4cccc5[nH]nc(N)c45)c3)cc2C(F)(F)F)CC1	-82.9% (active)
CCOC(=O)C1=C(C)n2nc(CC#N)c(C#N)c2NC1c1ccc(CC)cc1 (stereo not given)	103%
COc1ccc(Nc2cc(NC(=O)CNc3cc(OC)c(Cl)c(OC)c3Cl)ncn2)cc1	84.7%
O=C(CCCC(=O)Nc1ccc(-n2nnc3cc(Cl)c(Cl)cc32)cc1)Nc1ccc(-n2nnc3cc(Cl)c(Cl)cc32)cc1	57.9%
CCc1c(C(=O)N[C@@H](C(=O)OCc2ccccc2)C(C)O)[nH]c2ccc(Cl)cc12 (stereo not given in full)	100%
COc1ccc(-n2cc(-c3ccc(Cl)c(Cl)c3)[nH]c2=O)cc1OC	103%
O=C(O)c1cc(N=Nc2ccc(-c3ccc(N=Nc4c(S(=O)(=O)O)cc5ccc(Nc6ccccc6)cc5c4O)cc3)cc2)ccc1O	107%
COc1ccc(C(=O)c2cc(F)c(F)c(OC)c2F)cc1OC(=O)CCl	57.9%
CCCCc1nc(Cl)c(C2CC(c3ccc(Cl)cc3)=NN2c2cc(Cl)cc(Cl)c2)[nH]1 (stereo not given)	99.8%
CCOC(=O)C(=Cc1c(-c2ccccc2)[nH]c2ccccc12)C(=O)OCC	62.5%
